SMILES strings stand for the structures. About 83,000 compounds went through this panel and 20% of them were active in at least one assay; those are over-represented in the sample as a whole.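 The test compound was applied at a single concentration to cells in 96-well plates for 48 hours, and percent growth was recorded.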 A number with no mark means an inactive call. The source made the active and inactive calls. The calls were made as follows: active = growth percent below 10; inactive = the rest.

Among the test systems are SR leukemia; RPMI-8226 leukemia; OVCAR-8 ovarian; OVCAR-5 ovarian; OVCAR-4 ovarian; SK-OV-3 ovarian; IGROV1 ovarian; OVCAR-3 ovarian; NCI/ADR-RES ovarian; HS 578T breast.
Holding throughout (experiment): NCI-60 one-dose screen, 48 h (100 = growth as untreated, 0 = no growth, -100 = all killed)
Common to all, as to details: 10 µM unless noted

For `COC(=O)C(C(=O)OC)C(Br)C(Br)C(Br)c1ccccc1` (stereo not given), the growth in the assay on SR leukemia was -10% (active); with RPMI-8226 leukemia it was 80.5%; in the assay with OVCAR-8 ovarian it was 91.8%; in the assay with OVCAR-5 ovarian, 120%; with OVCAR-4 ovarian, 90.1%; in the assay on SK-OV-3 ovarian, 109%. Further, the growth in the assay with IGROV1 ovarian was 107%; with OVCAR-3 ovarian it was 92.6%; in the assay on NCI/ADR-RES ovarian, 111%.

For the compound `C=C(C)C(C(=O)OCC)(C(=O)OCC)C(C)C`, the growth in the assay with SR leukemia is 120%; with RPMI-8226 leukemia, 99.4%; in the assay with OVCAR-8 ovarian, 108%; with OVCAR-5 ovarian, 94.7%; in the assay on OVCAR-4 ovarian it was 98.5%; in the assay with SK-OV-3 ovarian it was 107%. For the same compound, the growth in the assay with IGROV1 ovarian is 117%; in the assay with OVCAR-3 ovarian, 116%; in the assay on NCI/ADR-RES ovarian, 116%.

Regarding `NC(CSC(c1ccccc1)(c1ccccc1)c1ccccc1)C(=O)NCC(=O)O` (stereo not given), the growth in the assay with SR leukemia was 34.1%; in the assay on RPMI-8226 leukemia, 49.3%; with OVCAR-8 ovarian it was 70.7%; with OVCAR-5 ovarian, 94.7%; in the assay on OVCAR-4 ovarian it was 100%; in the assay on SK-OV-3 ovarian, 35%. Moreover, the results for the growth in the assay with IGROV1 ovarian, with OVCAR-3 ovarian and in the assay on NCI/ADR-RES ovarian were 72.6%, 98% and 108%, respectively.

For `CCCCCCCCCCN1CC2CCCCC2C1` (stereo not given), the growth in the assay on SR leukemia is 12.9%; in the assay with RPMI-8226 leukemia it was 51.6%; with OVCAR-8 ovarian it was 94%; with OVCAR-5 ovarian it was 66.2%; with OVCAR-4 ovarian it was 49.1%; in the assay on SK-OV-3 ovarian it was 83.8%. The growth was 90% in the assay on IGROV1 ovarian, 77.9% in the assay on OVCAR-3 ovarian, 84.4% with HS 578T breast and 83.8% in the assay with NCI/ADR-RES ovarian.

Regarding `CC(=N\N=C(N)N)/C(=N/N=C(N)N)c1ccccc1`, the growth in the assay with SR leukemia is 89.3%; with RPMI-8226 leukemia, 91.7%; in the assay with OVCAR-8 ovarian, 83.1%; with OVCAR-5 ovarian, 96.1%; in the assay with OVCAR-4 ovarian, 79.2%; in the assay with SK-OV-3 ovarian it was 102%. In addition, the figures for the growth in the assay on IGROV1 ovarian, in the assay with OVCAR-3 ovarian and in the assay with NCI/ADR-RES ovarian were 91.4%, 97.9% and 90.2%, respectively.

For `N=C(N)N=Nc1ccc(NN=C(N)N)cc1`, the growth in the assay on SR leukemia was 108%; in the assay on RPMI-8226 leukemia, 95.8%; with OVCAR-8 ovarian it was 94.4%; with OVCAR-5 ovarian it was 78.7%; with OVCAR-4 ovarian, 100%; in the assay with SK-OV-3 ovarian, 24%. The growth in the assay with IGROV1 ovarian was 99.8%; with OVCAR-3 ovarian, 108%; with NCI/ADR-RES ovarian, 110%.

For the compound `Oc1ccc(Br)cc1/C=N/NC(=S)NC12CC3CC(CC(C3)C1)C2`, the growth in the assay with SR leukemia is -7.5% (active); in the assay with RPMI-8226 leukemia it was -21.3% (active); in the assay on OVCAR-8 ovarian, -31.3% (active); in the assay with OVCAR-5 ovarian, 46.9%; in the assay with OVCAR-4 ovarian, 36.9%; with SK-OV-3 ovarian, 39.7%. The values for the growth with IGROV1 ovarian, in the assay with OVCAR-3 ovarian and in the assay with NCI/ADR-RES ovarian were 5.57% (active), -26.5% (active) and -3.63% (active), respectively.

Consider `Cc1cc(CSc2ccc(Cl)cc2)ccc1N`, for which the growth in the assay with SR leukemia is 93.5%; with RPMI-8226 leukemia, 15.5%; with OVCAR-8 ovarian it was 99.8%; in the assay on OVCAR-5 ovarian, 99.6%; in the assay with OVCAR-4 ovarian, 96.9%; with SK-OV-3 ovarian, 106%. Besides, the growth in the assay on IGROV1 ovarian is 86%; in the assay on OVCAR-3 ovarian, 97.6%; in the assay on NCI/ADR-RES ovarian, 95%.

Regarding `CN1C(=O)C(=Cc2coc3ccc(Br)cc3c2=O)C(=O)N(C)C1=O`, the growth is 126% in the assay on SR leukemia; 108% with RPMI-8226 leukemia; 98.5% with OVCAR-8 ovarian; 114% in the assay with OVCAR-5 ovarian; 118% in the assay on OVCAR-4 ovarian; 96.3% in the assay with SK-OV-3 ovarian. The growth in the assay on IGROV1 ovarian is 101%; in the assay with OVCAR-3 ovarian, 105%; with NCI/ADR-RES ovarian, 97.9%.

For `CC1(C)N=C(N)N=C(N)N1c1cccc(CCCCOc2ccccc2)c1`, the growth in the assay on SR leukemia was 31.6%; in the assay with RPMI-8226 leukemia, 8.3% (active); in the assay with OVCAR-8 ovarian, 19.9%; in the assay on OVCAR-5 ovarian, 29.6%; in the assay on OVCAR-4 ovarian it was 61%; in the assay on SK-OV-3 ovarian, 41.8%. The values for the growth with IGROV1 ovarian, in the assay with OVCAR-3 ovarian and in the assay on NCI/ADR-RES ovarian were 26.6%, 26.5% and 107%, respectively.

For `CC/C(=N\Nc1nc2ccccc2n1C)c1ccccn1`, the growth in the assay on SR leukemia was 3.71% (active); with RPMI-8226 leukemia, 10.4%; with OVCAR-8 ovarian it was 15.5%; in the assay with OVCAR-5 ovarian it was 29%; in the assay with OVCAR-4 ovarian it was 11.5%; in the assay with SK-OV-3 ovarian it was 11.6%. Moreover, the values for the growth in the assay with IGROV1 ovarian, in the assay with HS 578T breast and in the assay with NCI/ADR-RES ovarian were 13.6%, 48.4% and -5.99% (active), respectively.

In the case of `COCC(=O)NNc1[nH]c(-c2ccc(OC)cc2)cc1C#N`, the growth in the assay on SR leukemia is 102%; in the assay on RPMI-8226 leukemia, 101%; with OVCAR-8 ovarian, 113%; with OVCAR-5 ovarian it was 98.6%; with OVCAR-4 ovarian, 127%; in the assay on SK-OV-3 ovarian, 112%. Besides, the growth with OVCAR-3 ovarian is 129%; in the assay with HS 578T breast, 104%; with NCI/ADR-RES ovarian, 106%.

As for `CC1(C)NC(=S)NC1=O`, the growth is 93.1% in the assay on SR leukemia; 101% with RPMI-8226 leukemia; 106% in the assay on OVCAR-8 ovarian; 108% in the assay on OVCAR-5 ovarian; 103% with OVCAR-4 ovarian; 98.6% with SK-OV-3 ovarian. Moreover, the growth was 116% with IGROV1 ovarian and 104% in the assay on NCI/ADR-RES ovarian.

For the compound `COc1ccc(Oc2[nH]n(C3=Nc4ccccc4Sc4ccccc43)c(=O)c2C#N)cc1`, the growth with SR leukemia is 130%; with RPMI-8226 leukemia it was 91.2%; in the assay on OVCAR-8 ovarian, 96.2%; in the assay with OVCAR-5 ovarian, 116%; in the assay on OVCAR-4 ovarian, 112%; with SK-OV-3 ovarian, 95.5%. Further, the growth is 91.6% in the assay with IGROV1 ovarian, 91.8% in the assay on OVCAR-3 ovarian and 87% in the assay with NCI/ADR-RES ovarian.

With `CCCCN(CCCC)CC(O)CN(CC)CC` (stereo not given), the growth in the assay with SR leukemia is 97%; with RPMI-8226 leukemia, 97.4%; with OVCAR-8 ovarian, 104%; in the assay with OVCAR-5 ovarian, 95.3%; with OVCAR-4 ovarian, 97%; with SK-OV-3 ovarian, 99%. Also, the growth with IGROV1 ovarian is 100%; in the assay with HS 578T breast, 120%; in the assay with NCI/ADR-RES ovarian, 105%.

For the origin of these results see PubChem BioAssay (NCI).
